Shown are actives, neighbours in structure and some others; about 3.1% of the full set was active somewhere.
RAD54 branch: inhibitors of human RAD54 branch migration, primary screen, biochemical, fluorescence, single point. DNA repair and recombination protein RAD54-like (Homo sapiens), Q92698. RAD54 Holliday junction branch migration, FAM/BHQ fluorescence. inhibition, % at 10.4 µM. 360,000 compounds, 0.14% hits. AID 602329, 2012;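 active = mean normalized replicate activity at least 40 and at least half of replicates scoring 40 or more; inconclusive = only one of the two criteria met; inactive = mean below 40 and under half of replicates reaching 40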;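 note: 0% = median of neutral control wells and 100% = median of positive control wells; inhibitors cause a drop in the FAM fluorescence signal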
GSIS activator: GLuc luminescence reporter in INS-1E cells, primary screen for activators of glucose-dependent secretion of insulin; INS-1E GLuc reporter insulin secretion, 2-3 h; activation, % at 16.6 µM; 370,000 compounds, 0.61% hits; AID 743287, 2014;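 active = lowest replicate activation of at least 40%, so every replicate reaches that level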;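 note: 0% = median of neutral control wells and 100% = median of IBMX positive control wells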
RAD52 anneal inh: RAD52 DNA annealing inhibitors, primary screen, biochemical, FRET, single point, set 2; DNA repair protein RAD52 homolog (Homo sapiens), P43351; recombinant RAD52 DNA annealing, FRET fluorescence; inhibition, % at 18.7 µM; 360,000 compounds, 0.46% hits;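 active = every replicate showing at least 50% inhibition; inconclusive = mean inhibition at least 50% but not in every replicate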
Target sequence (P43351 whole entry, looked up): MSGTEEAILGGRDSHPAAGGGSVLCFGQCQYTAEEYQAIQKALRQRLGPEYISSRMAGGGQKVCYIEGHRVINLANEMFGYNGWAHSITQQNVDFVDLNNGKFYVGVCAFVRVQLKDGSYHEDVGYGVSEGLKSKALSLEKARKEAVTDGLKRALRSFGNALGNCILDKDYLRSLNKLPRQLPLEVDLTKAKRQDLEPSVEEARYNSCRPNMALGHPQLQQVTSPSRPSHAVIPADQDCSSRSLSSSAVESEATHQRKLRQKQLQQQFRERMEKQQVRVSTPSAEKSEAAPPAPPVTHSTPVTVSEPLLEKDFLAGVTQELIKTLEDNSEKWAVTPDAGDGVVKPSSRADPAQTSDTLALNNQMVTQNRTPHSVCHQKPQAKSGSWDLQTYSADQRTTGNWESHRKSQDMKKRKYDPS
dFosB act: activators of delta FosB homodimer, primary screen, biochemical, fluorescence polarization, TAMRA-CDK5 oligo, single point; purified delta FosB; percent of positive-control signal above neutral wells; Protein FosB (Mus musculus), P13346; 340,000 compounds, 0.99% hits; activation, % at 25 µM;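 active = mean activation above about 17%, with every replicate also reaching it, limit read from the data, passing the limit was not always enough; inconclusive = only one of the two conditions met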
MLL AF4-AF9 inh: inhibitors of AF4 peptide binding to AF9, primary screen, biochemical, AlphaScreen, biotin-AF4 peptide, FLAG-AF9, single point; inhibition, % at 10 µM; 350,000 compounds, 0.47% hits; AID 651704, 2012; Protein AF-9 (Homo sapiens), P42568;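 active = every replicate reaching a set inhibition limit, whatever the replicate mean, cut at about 25% in these data; inconclusive = mean inhibition reaches that limit but some replicates miss it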;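 note: 0% = plate neutral control median and 100% = total signal loss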
DENV2 CPE rescue: inhibitors of DENV2 cytopathic effect, primary screen, cell-based, plate reader, single concentration; DENV2-infected cells, cytopathic effect rescue; CPE inhibition, % at 9.99 µM; 350,000 compounds, 1.7% hits; AID 651640, 2012; in the data active = CPE inhibition above about 20%, passing the limit was not always enough; inconclusive = no clear call, values can overlap the other calls; tested in BHK-21 cells;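 note: 0% = median of neutral control wells and 100% = median of positive control wells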
An asterisk follows results filed as active; u = inconclusive; x = no result given.

SMILES	RAD54 branch	GSIS activator	RAD52 anneal inh	dFosB act	MLL AF4-AF9 inh	DENV2 CPE rescue
C[C@@H]1CN([C@@H](C)CO)S(=O)(=O)c2ccc(C#CC3CCCC3)cc2O[C@H]1CN(C)C	-1	-6	6	x	0	22*
C[C@@H]1CCCCO[C@@H](CN(C)CC2CCCCC2)[C@@H](C)CN([C@H](C)CO)C(=O)c2cc(NC(=O)CCC(F)(F)F)ccc2O1	15	7	x	x	x	63*
CC(=O)c1ccc(OC(C)C(=O)NC2CCCCC2C)cc1 (stereo unspecified)	-11	22	3	1	1	67*
COc1ccc2nc(CCN(C)C(=O)C3CCC(=O)N(Cc4cccc(F)c4)C3)[nH]c2c1 (stereo unspecified)	0	61*	1	-5	1	3
O=C(Nn1c(C2CCCCC2)nc2ccccc2c1=O)c1cc(Cl)ccc1[N+](=O)[O-]	x	2	-8	1	0	6
CCCOc1ccc(NC(=O)Cc2ccc(S(=O)(=O)N3CCOCC3)s2)cc1OCCC	-8	-44	-5	-18	3	-7
C/C=C/c1cnc2c(c1)C(=O)N([C@H](C)CO)C[C@H](C)[C@@H](CN(C)S(=O)(=O)c1ccccc1)O2	1	-16	1	x	1	-11
O=C(Nc1ccc(F)cc1)N[C@@H]1CC[C@@H](CCNC(=O)c2ccccc2F)O[C@H]1CO	x	2	0	x	-6	11
O=S(=O)(N[C@H]1CC[C@@H](CCn2cc(-c3cccc(F)c3)nn2)O[C@H]1CO)c1ccc(Cl)cc1	4	-17	-19	x	-1	9
Cc1noc(C)c1S(=O)(=O)Nc1ccc2c(c1)C(=O)N([C@@H](C)CO)C[C@H](C)[C@@H](CN(C)S(=O)(=O)c1ccc(F)cc1)OCCCC[C@@H](C)O2	x	-17	x	x	0	12
C[C@H](NC(=O)C[C@@H]1CC[C@@H]2[C@H](COC[C@H](O)CN2C(=O)Nc2ccccc2)O1)c1ccccc1	1	8	6	x	-3	34*
O=C(Nc1cccnc1Cl)c1cc(-c2ccc(Cl)cc2)on1	-3	4	-6	-2	0	3
N#CCCn1cc(C(=O)CN2C(=O)NC3(CCc4ccccc43)C2=O)c2ccccc21 (stereo unspecified)	-3	x	-61	x	0	34*
Oc1[nH]c2ccccc2c1N=Nc1nc(Nc2ccccc2)nc(N2CCOCC2)n1	4	10	-11	47*	2	-7
Cc1ccc(NC(=O)COC(=O)c2cc(-c3cccs3)nn2-c2ccccc2)cc1[N+](=O)[O-]	-24	69*	x	-13	x	x
COc1ccc(CN2CCC[C@]3(N[C@H](c4ccc(C)cc4)[C@@H]4C(=O)N(Cc5ccccc5)C(=O)[C@@H]43)C2=O)cc1	5	x	-12	x	4	25*
C[C@@H]1CN([C@H](C)CO)C(=O)c2cc(-c3ccccc3)cnc2O[C@@H]1CN(C)C(=O)c1ccccc1F	0	-1	9	x	-2	105*
COCCOC(=O)N1C(=O)[C@@]2(c3cc(C#Cc4ccc(OC)cc4)ccc31)[C@H](c1ccccc1OCCO)N1[C@H](c3ccccc3)[C@H](c3ccccc3)OC(=O)[C@H]1[C@@H]2C(=O)NC[C@H](O)c1ccccc1	1	x	-7	x	1	4
Cc1noc(C)c1S(=O)(=O)Nc1ccc2c(c1)C(=O)N([C@@H](C)CO)C[C@H](C)[C@H](CN(C)S(=O)(=O)c1ccc(F)cc1)OCCCC[C@H](C)O2	-4	-14	81*	x	1	15
CCCNC(=O)N1CC2(C1)[C@H](c1ccccc1)[C@@H](CO)N2C(=O)C1CCCC1	x	1	-6	x	-2	-3
C[C@H]1CN([C@@H](C)CO)C(=O)c2cccc(NC(=O)C3CCCCC3)c2O[C@@H]1CN(C)Cc1ccc(C(=O)Nc2ccccc2N)cc1	-5	-19	11	x	2	80*
O=c1cc(-c2ccccc2)oc2c1ccc1ccccc12	x	-3	-4	x	0	8
O=C(Cc1ccccn1)N[C@@H]1CC[C@H](CCn2cc(-c3cccnc3)nn2)O[C@H]1CO	-3	3	-26	x	0	0
Cc1noc(C)c1NC(=O)N(C)C[C@H]1Oc2ccc(NC(=O)Nc3ccc4c(c3)OCO4)cc2C(=O)N([C@@H](C)CO)C[C@H]1C	-1	3	6	x	1	19
Cc1ccc2c(C)c(C(=O)N(Cc3ccc(N(C)C)cc3)C3CCS(=O)(=O)C3)oc2c1 (stereo unspecified)	-3	x	-11	-10	38*	-2
SMILES	RAD54 branch	GSIS activator	RAD52 anneal inh	dFosB act	MLL AF4-AF9 inh	DENV2 CPE rescue
Cc1cccc(C)c1NC(=O)C1c2ccccc2Oc2ccccc21	x	51*	x	0	x	x
COc1ccc2c3c([nH]c2c1)[C@@H](CO)N(C(=O)C1CCCCC1)CC31CCN(Cc2nccs2)CC1	x	1	11	x	0	5
CNC[C@@H]1Oc2ccc(NS(=O)(=O)c3ccc(C)cc3)cc2C(=O)N([C@@H](C)CO)C[C@@H]1C	-4	-5	21	x	0	4
COc1ccccc1C(=O)N1C[C@@H]2[C@H](c3ccccc31)[C@H](CO)N2C(=O)C1CCCC1	-7	4	-5	x	0	22*
CO[C@H]1CN(C)C(=O)c2cc(NS(=O)(=O)c3ccccc3)ccc2OC[C@H](C)N(C)C[C@H]1C	-1	4	7	x	1	27*
CC(C)NC(=O)Nc1ccc2c(c1)C(=O)N([C@H](C)CO)C[C@@H](C)[C@@H](CN(C)C(=O)NC1CCCCC1)OCCCC[C@H](C)O2	-5	0	11	x	0	3
COc1ccc(C2c3[nH]c4ccccc4c3C[C@H]3C(=O)N(C4CCN(Cc5ccccc5)CC4)CC(=O)N23)c(OC)c1 (stereo partly specified)	-2	-15	-31	21*	13	-2
CC(C)CC#Cc1cnc2c(c1)C(=O)N([C@H](C)CO)C[C@H](C)[C@H](CN(C)Cc1ccccc1)O2	x	-18	20	x	-5	23*
CC(Sc1nnnn1-c1ccccc1)C(=O)NC1CCCC1 (stereo unspecified)	13	-11	-10	-3	1	-1
O=C(CCSCCc1ccccn1)Nc1c(F)cc(F)cc1Br	-11	12	x	-6	x	x
COCC(=O)N1CC[C@H]2[C@H](CO)Nc3ccc(C#Cc4ccc(OC)cc4)cc3[C@H]21	x	-8	14	x	23	29*
COc1cc(/C=C2/SC(=O)NC2=O)ccc1OC(=O)c1ccco1	-12	-16	-9	68*	-1	-1
